Experimental data published in PubChem BioAssay AID540333 (Southern Research Specialized Biocontainment Screening …, 2011).
Among all 10,000 compounds or so, about 320 (3.2%) were called active. This excerpt belongs to a sample that is enriched for actives. Unmarked numbers belong to inactive results. No stated cut-off is given here; in the data, active means CPE inhibition mostly above about 9.1% (no sharp cut-off); inactive means mostly below about 7.2%.

test: Dengue virus cytopathic effect inhibitors, cell-based, CPE readout, HTS (AID 540333); settings: Dengue virus CPE inhibition in host cells, at 20 µM; stronger effect = higher value

SMILES | CPE inhibition
C/C(=N\NC(=O)CN(c1ccccc1Br)S(C)(=O)=O)c1ccc2c(c1)OCCO2 | 0.855%
Cc1cccc(NC(=S)N/N=C2/CCCCc3ccccc32)c1 | 11.6% (active)
CN(C)c1ccc(-c2nc3ccccn3c2/N=C/c2ccc(Br)cc2)cc1 | 14.2% (active)
Cc1ccnc(NC(=S)NC(=O)c2ccco2)c1 | 0.58%
Cc1ccc(NC(=O)c2cnccn2)cc1S(=O)(=O)N(C)C | 1.06%
CC(NC(=O)/C(C#N)=C/c1cn(-c2ccccc2)nc1-c1ccc(F)cc1)c1ccccc1 (configuration not stated) | 8.04% (active)
C=CCN1c2ccccc2[C@]23C[C@@H](C(=O)OC)N(C(=O)NC4CCCC4)C2=NC(C(=O)OC)=C(C(=O)OC)[C@H]13 | 0.19%
CC1(C)C(C=C(Cl)Cl)C1C(=O)N(Cc1ccccc1Cl)C1CCS(=O)(=O)C1 (configuration not stated) | 29.9% (active)
CCCCOC(=O)/C=C/c1ccc(OC(=O)OC)c(OC(=O)OC)c1 | inactive
COc1ccc2oc(=O)c(/C(C)=N/Nc3nc(-c4cc(C)ccc4C)cs3)cc2c1 | inactive
O=C(C[n+]1cccc(CNC(=O)c2ccc(OC(F)F)cc2)c1)Nc1cccc(C(F)(F)F)c1 | 0.165%
Cc1ccc(OCCSCc2nnc(NC(=O)Nc3cccc(Cl)c3)s2)cc1 | 5.79%
CCNC(=S)N(CCc1cccc(C)c1)Cc1cc2cc(OC)c(OC)cc2[nH]c1=O | 5.32%
CCCCc1nn2c(N)c(/C=C3\C=Nc4ccccc43)c(=O)nc2s1 | inactive
O=C(O)CCCCCN1C(=O)/C(=C\c2ccncc2)SC1=S | 14.8% (active)
CCc1ccc(OCC2c3cc(OC)c(OC)cc3CCN2C(=S)NCCOC)cc1 (configuration not stated) | 17.3% (active)
COC(=O)c1c(NC(=O)CN2C(=O)NC(CCc3ccccc3)C2=O)sc2c1CCCCC2 (configuration not stated) | 25.6% (active)
CN(C)c1ccc(P(=O)(Nc2ccccc2)N2CCOCC2)c(NC(=O)c2cccs2)c1 (configuration not stated) | 2.15%
O=C(NCCc1nc2ccccc2[nH]1)/C(=C/c1ccc2c(c1)OCO2)NC(=O)c1ccccc1 | inactive
Cc1cccc(NCCC#N)c1 | inactive
Cc1ccsc1-c1n[nH]c(=S)n1CC(C)C | inactive
Cc1nn(-c2ccccc2)c(N)c1C(O)(C(F)(F)F)C(F)(F)F | 0.32%
O=C1CC(N2C(=O)/C(=C/C=C/c3ccccc3)SC2=S)C(=O)N1c1ccccc1 (configuration not stated) | 9.17% (active)
COc1ccc(NC(=O)CC2(Cc3ccccc3)CCOC(C)(C)C2)cc1 (configuration not stated) | inactive

SMILES | CPE inhibition
CC(=O)Nc1ccc(OCC(O)CN2CCCCC2C)cc1 (configuration not stated) | 0.255%
COC(=O)C1=C(NC(=O)COc2ccc3ccccc3c2)CCS1 | 1.12%
Cc1ccccc1OCC(=O)N/N=C1\SCC(=O)N1Cc1ccccc1 | inactive
CN(C(=O)COC(=O)c1cc(-c2ccccc2Cl)nc2ccccc12)C1CCS(=O)(=O)C1 (configuration not stated) | inactive
COC(=O)CN1C(c2ccc(OC)cc2)=Nc2ccc(Cl)cc2C1c1ccccc1 (configuration not stated) | 7.85%
Cc1ccc(S(=O)(=O)N/N=C2/CCCCC2C2CCCCC2)cc1[N+](=O)[O-] (configuration not stated) | 0.01%
COc1cc(C(=O)NC(=S)N(CCc2ccccc2)CCc2ccccc2)cc(OC)c1OC | inactive
CCC(C)c1ccccc1NC(=O)COC(=O)c1ccc2[nH]c3c(c2c1)CCCC3 (configuration not stated) | 25.9% (active)
COc1ccc(-c2c(-c3cc(OC)cc(OC)c3)n(C)c3ccc(-c4cccc5[nH]ccc45)cc23)cc1 | 3.95%
CC(Nc1cc(N2CCNCC2)ccc1[N+](=O)[O-])c1ccccc1 (configuration not stated) | 0.87%
Cc1ccc(-n2c(=S)[nH]c3nc4c(cc3c2=O)COC(C)(C)C4)cc1 | inactive
Cc1ccc(-c2nnc3ccc(SCC(=O)N4CCCc5ccccc54)nn23)cc1 | inactive
COc1ccc(NC(=O)/C=C/c2ccccc2[N+](=O)[O-])c(OC)c1 | 0.44%
CC(C)CN(C(=O)CSc1nn(-c2ccc(Cl)cc2)c(=S)s1)C1CCS(=O)(=O)C1 (configuration not stated) | 2.1%
CC(C)(C)CNC(=O)c1cccc2c1C(=O)c1ccc(N3CCCC3)cc1S2(=O)=O | 0.02%
COc1ccc(CC(=O)NNc2ncnc3c2cnn3-c2ccc(C)cc2)cc1OC | 2.76%
C=CCNC(=O)c1c(CSc2ccc(Cl)cc2)noc1C(=O)NCCC | 0.85%
N#Cc1ccc(NC(=O)COC(=O)CCNS(=O)(=O)c2ccccc2)cc1 | inactive
O=S(=O)(NC1CCCCC1Nc1ccc(Cl)cc1)c1ccccc1 (configuration not stated) | 12.2% (active)
O=C(CCl)N(c1ccccc1)C1CCS(=O)(=O)C1 (configuration not stated) | inactive
Cc1nnc(SCc2cc(=O)oc3ccc4ccccc4c23)n1Cc1ccccc1 | inactive
CCCCn1c(SCc2nc3ccccc3s2)nc2ccccc2c1=O | inactive
O=C1[C@H]2[C@@H](c3ccc(Cl)cc3)N3C(=O)N(c4cccc(Cl)c4)C(=O)[C@@]3(Cc3ccccc3)[C@H]2C(=O)N1C1CCCCC1 | 15.5% (active)
